# From PMC11006913
# Numbering of substitutions follows the chain as printed.
# Tests used:
# Experiment in all cases: PBM; 200 nM protein, PBS
# Settings in all cases: dsDNA, one strand shown
# [1] = target: HOXB4 (Homo sapiens, UniProt P17483 148-234)
# [2] = target: HOXB6 (Homo sapiens, UniProt P17509 132-218, K202E)
# [3] = target: HOXB4 (Homo sapiens, UniProt P17483 148-234, V174I)
# [4] = target: ALX1 (Homo sapiens, UniProt Q15699 118-204, L144V)
# [5] = target: ALX1 (Homo sapiens, UniProt Q15699 118-204, L144R)
# Sequence of ALX1 (Homo sapiens, UniProt Q15699 118-204, L144R) (Q15699 118-204 L144R): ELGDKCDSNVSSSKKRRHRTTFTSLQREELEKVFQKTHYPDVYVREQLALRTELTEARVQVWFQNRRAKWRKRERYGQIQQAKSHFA
# [6] = target: ALX1 (Homo sapiens, UniProt Q15699 118-204)
# Sequence of ALX1 (Homo sapiens, UniProt Q15699 118-204) (Q15699 118-204): as the sequence (Q15699 118-204 L144R) above, with R27L counted along it
# [7] = target: HOXB6 (Homo sapiens, UniProt P17509 132-218)
# Sequence of HOXB6 (Homo sapiens, UniProt P17509 132-218) (P17509 132-218): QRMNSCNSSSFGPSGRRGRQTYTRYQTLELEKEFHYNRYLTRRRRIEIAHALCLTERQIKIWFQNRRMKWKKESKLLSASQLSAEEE
# [8] = target: HOXA4 (Homo sapiens, UniProt Q00056 201-287, R217L)
# Sequence of HOXA4 (Q00056 201-287 R217L): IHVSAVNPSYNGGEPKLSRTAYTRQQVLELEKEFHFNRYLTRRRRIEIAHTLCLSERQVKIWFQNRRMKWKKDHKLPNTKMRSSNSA
# [9] = target: ALX4 (Homo sapiens, UniProt Q9H161 200-286)
# Sequence of ALX4 (Homo sapiens, UniProt Q9H161 200-286) (Q9H161 200-286): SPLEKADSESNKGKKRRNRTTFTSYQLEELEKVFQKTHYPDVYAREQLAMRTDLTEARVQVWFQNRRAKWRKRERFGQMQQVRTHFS
# [10] = target: ALX4 (Homo sapiens, UniProt Q9H161 200-286, Q225E)
# Sequence of ALX4 (Homo sapiens, UniProt Q9H161 200-286, Q225E) (Q9H161 200-286 Q225E): as the sequence (Q9H161 200-286) above, with Q26E counted along it
# [11] = target: VAX1 (Homo sapiens, UniProt Q5SQQ9 86-172)
# Sequence of VAX1 (Homo sapiens, UniProt Q5SQQ9 86-172) (Q5SQQ9 86-172): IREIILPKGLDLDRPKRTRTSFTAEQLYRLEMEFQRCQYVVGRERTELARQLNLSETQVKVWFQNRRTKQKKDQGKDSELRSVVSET
# [12] = target: VAX1 (Homo sapiens, UniProt Q5SQQ9 86-172, T142I)
# Sequence of VAX1 (Homo sapiens, UniProt Q5SQQ9 86-172, T142I) (Q5SQQ9 86-172 T142I): as the sequence (Q5SQQ9 86-172) above, with T57I counted along it
# [13] = target: VAX1 (Homo sapiens, UniProt Q5SQQ9 86-172, K157R)
# Sequence of VAX1 (Homo sapiens, UniProt Q5SQQ9 86-172, K157R) (Q5SQQ9 86-172 K157R): as the sequence (Q5SQQ9 86-172) above, with K72R counted along it
# [14] = target: HOXC10 (Homo sapiens, UniProt Q9NYD6 254-340)
# Sequence of HOXC10 (Homo sapiens, UniProt Q9NYD6 254-340) (Q9NYD6 254-340): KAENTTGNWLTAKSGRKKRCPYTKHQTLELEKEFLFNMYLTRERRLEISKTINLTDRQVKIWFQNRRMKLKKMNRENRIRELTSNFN
# [15] = target: HOXC10 (Homo sapiens, UniProt Q9NYD6 254-340, K271E)
# Sequence of HOXC10 (Homo sapiens, UniProt Q9NYD6 254-340, K271E) (Q9NYD6 254-340 K271E): as the sequence (Q9NYD6 254-340) above, with K18E counted along it
# [16] = target: PRRX1 (Homo sapiens, UniProt P54821 80-166, F113S)
# Sequence of PRRX1 (Homo sapiens, UniProt P54821 80-166, F113S) (P54821 80-166 F113S): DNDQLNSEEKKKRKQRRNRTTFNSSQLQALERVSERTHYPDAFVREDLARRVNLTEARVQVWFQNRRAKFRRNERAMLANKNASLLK
# [17] = target: PRRX1 (Homo sapiens, UniProt P54821 80-166)
# Sequence of PRRX1 (Homo sapiens, UniProt P54821 80-166) (P54821 80-166): as the sequence (P54821 80-166 F113S) above, with S34F counted along it
# [18] = target: T1, PAX4 (Homo sapiens, UniProt O43316 9-242, R200K)
# T1 sequence: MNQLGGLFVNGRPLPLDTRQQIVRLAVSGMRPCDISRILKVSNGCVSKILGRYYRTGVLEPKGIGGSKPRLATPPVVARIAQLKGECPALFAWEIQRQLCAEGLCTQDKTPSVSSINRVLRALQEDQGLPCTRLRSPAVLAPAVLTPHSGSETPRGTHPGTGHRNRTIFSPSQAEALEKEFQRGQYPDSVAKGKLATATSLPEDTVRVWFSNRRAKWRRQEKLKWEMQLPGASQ
# [19] = target: T2, PAX4 (Homo sapiens, UniProt O43316 9-242)
# T2 sequence: T1 sequence with K192R
# [20] = target: ALX3 (Homo sapiens, UniProt O95076 139-225, N203Q)
# Sequence of ALX3 (Homo sapiens, UniProt O95076 139-225, N203Q) (O95076 139-225 N203Q): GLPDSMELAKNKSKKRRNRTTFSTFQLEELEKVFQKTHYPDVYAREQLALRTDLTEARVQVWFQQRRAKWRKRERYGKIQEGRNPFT
# [21] = target: T3, PAX4 (Homo sapiens, UniProt O43316 9-242, R200Q)
# T3 sequence: T1 sequence with K192Q
# [22] = target: T4, PAX4 (Homo sapiens, UniProt O43316 9-242, F177V)
# T4 sequence: T1 sequence with F169V, K192R
# [23] = target: ALX3 (Homo sapiens, UniProt O95076 139-225)
# Sequence of ALX3 (Homo sapiens, UniProt O95076 139-225) (O95076 139-225): as the sequence (O95076 139-225 N203Q) above, with Q65N counted along it
# [24] = target: T5, PAX4 (Homo sapiens, UniProt O43316 9-242, F177Y)
# T5 sequence: T1 sequence with F169Y, K192R
# [25] = target: ALX3 (Homo sapiens, UniProt O95076 139-225, L168Q)
# Sequence of ALX3 (Homo sapiens, UniProt O95076 139-225, L168Q) (O95076 139-225 L168Q): as the sequence (O95076 139-225 N203Q) above, with L30Q, Q65N counted along it
# [26] = target: ALX3 (Homo sapiens, UniProt O95076 139-225, L168V)
# Sequence of ALX3 (Homo sapiens, UniProt O95076 139-225, L168V) (O95076 139-225 L168V): as the sequence (O95076 139-225 N203Q) above, with L30V, Q65N counted along it
# [27] = target: T6, PAX4 (Homo sapiens, UniProt O43316 9-242, R227W)
# T6 sequence: T1 sequence with K192R, R219W
# [28] = target: ALX3 (Homo sapiens, UniProt O95076 139-225, N203S)
# Sequence of ALX3 (Homo sapiens, UniProt O95076 139-225, N203S) (O95076 139-225 N203S): as the sequence (O95076 139-225 N203Q) above, with Q65S counted along it
# Sequence of HOXB4 (Homo sapiens, UniProt P17483 148-234, V174I) (P17483 148-234 V174I): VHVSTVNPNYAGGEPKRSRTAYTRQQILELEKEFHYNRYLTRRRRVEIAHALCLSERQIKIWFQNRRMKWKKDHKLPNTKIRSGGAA
# Sequence of HOXB4 (Homo sapiens, UniProt P17483 148-234) (P17483 148-234): as the sequence (P17483 148-234 V174I) above, with I27V counted along it
# Sequence of HOXB6 (Homo sapiens, UniProt P17509 132-218, K202E) (P17509 132-218 K202E): as the sequence (P17509 132-218) above, with K71E counted along it
# Sequence of ALX1 (Homo sapiens, UniProt Q15699 118-204, L144V) (Q15699 118-204 L144V): as the sequence (Q15699 118-204 L144R) above, with R27V counted along it
sequence,measurement,setting,value
AGGCGCGC,binding signal,[1],"7.53 upbm affinity estimate (log intensity, higher = more binding, comparable within an allelic series)"
same,binding signal,[2],"9.19 upbm affinity estimate (log intensity, higher = more binding, comparable within an allelic series)"
same,binding signal,[3],"7.6 upbm affinity estimate (log intensity, higher = more binding, comparable within an allelic series)"
same,binding signal,[4],"6.59 upbm affinity estimate (log intensity, higher = more binding, comparable within an allelic series)"
same,binding signal,[5],"6.72 upbm affinity estimate (log intensity, higher = more binding, comparable within an allelic series)"
same,binding signal,[6],"6.44 upbm affinity estimate (log intensity, higher = more binding, comparable within an allelic series)"
same,binding signal,[7],"8.96 upbm affinity estimate (log intensity, higher = more binding, comparable within an allelic series)"
AATGATTA,binding signal,[1],"13.1 upbm affinity estimate (log intensity, higher = more binding, comparable within an allelic series)"
same,binding signal,[8],"12 upbm affinity estimate (log intensity, higher = more binding, comparable within an allelic series)"
same,binding signal,[3],"13.8 upbm affinity estimate (log intensity, higher = more binding, comparable within an allelic series)"
CTGGAGCC,binding signal,[1],"7.25 upbm affinity estimate (log intensity, higher = more binding, comparable within an allelic series)"
same,binding signal,[9],"7.69 upbm affinity estimate (log intensity, higher = more binding, comparable within an allelic series)"
same,binding signal,[10],"8.02 upbm affinity estimate (log intensity, higher = more binding, comparable within an allelic series)"
same,binding signal,[3],"7.29 upbm affinity estimate (log intensity, higher = more binding, comparable within an allelic series)"
same,binding signal,[11],"6.85 upbm affinity estimate (log intensity, higher = more binding, comparable within an allelic series)"
same,binding signal,[12],"6.94 upbm affinity estimate (log intensity, higher = more binding, comparable within an allelic series)"
same,binding signal,[13],"6.67 upbm affinity estimate (log intensity, higher = more binding, comparable within an allelic series)"
AACCCCCC,binding signal,[1],"7.54 upbm affinity estimate (log intensity, higher = more binding, comparable within an allelic series)"
same,binding signal,[3],"7.42 upbm affinity estimate (log intensity, higher = more binding, comparable within an allelic series)"
CGCCGTGC,binding signal,[1],"7.83 upbm affinity estimate (log intensity, higher = more binding, comparable within an allelic series)"
same,binding signal,[3],"7.83 upbm affinity estimate (log intensity, higher = more binding, comparable within an allelic series)"
GATCGTTA,binding signal,[1],"12.3 upbm affinity estimate (log intensity, higher = more binding, comparable within an allelic series)"
same,binding signal,[3],"12.8 upbm affinity estimate (log intensity, higher = more binding, comparable within an allelic series)"
CGCCGACG,binding signal,[1],"7.65 upbm affinity estimate (log intensity, higher = more binding, comparable within an allelic series)"
same,binding signal,[3],"7.86 upbm affinity estimate (log intensity, higher = more binding, comparable within an allelic series)"
CAGGGTCC,binding signal,[1],"7.33 upbm affinity estimate (log intensity, higher = more binding, comparable within an allelic series)"
same,binding signal,[14],"10 upbm affinity estimate (log intensity, higher = more binding, comparable within an allelic series)"
same,binding signal,[3],"7.37 upbm affinity estimate (log intensity, higher = more binding, comparable within an allelic series)"
same,binding signal,[15],"10 upbm affinity estimate (log intensity, higher = more binding, comparable within an allelic series)"
CACGCCGA,binding signal,[1],"7.66 upbm affinity estimate (log intensity, higher = more binding, comparable within an allelic series)"
same,binding signal,[3],"7.67 upbm affinity estimate (log intensity, higher = more binding, comparable within an allelic series)"
GCAGGGCC,binding signal,[1],"7.4 upbm affinity estimate (log intensity, higher = more binding, comparable within an allelic series)"
same,binding signal,[14],"10 upbm affinity estimate (log intensity, higher = more binding, comparable within an allelic series)"
same,binding signal,[3],"7.46 upbm affinity estimate (log intensity, higher = more binding, comparable within an allelic series)"
same,binding signal,[15],"10 upbm affinity estimate (log intensity, higher = more binding, comparable within an allelic series)"
same,binding signal,[11],"6.92 upbm affinity estimate (log intensity, higher = more binding, comparable within an allelic series)"
same,binding signal,[12],"7 upbm affinity estimate (log intensity, higher = more binding, comparable within an allelic series)"
same,binding signal,[13],"6.86 upbm affinity estimate (log intensity, higher = more binding, comparable within an allelic series)"
GACCGTGC,binding signal,[1],"7.54 upbm affinity estimate (log intensity, higher = more binding, comparable within an allelic series)"
same,binding signal,[16],"9.27 upbm affinity estimate (log intensity, higher = more binding, comparable within an allelic series)"
same,binding signal,[3],"7.53 upbm affinity estimate (log intensity, higher = more binding, comparable within an allelic series)"
same,binding signal,[17],"9.23 upbm affinity estimate (log intensity, higher = more binding, comparable within an allelic series)"
GTGATGGA,binding signal,[1],"9.37 upbm affinity estimate (log intensity, higher = more binding, comparable within an allelic series)"
same,binding signal,[3],"9.3 upbm affinity estimate (log intensity, higher = more binding, comparable within an allelic series)"
ACGTAGCA,binding signal,[1],"7.63 upbm affinity estimate (log intensity, higher = more binding, comparable within an allelic series)"
same,binding signal,[3],"7.7 upbm affinity estimate (log intensity, higher = more binding, comparable within an allelic series)"
TGGCATAA,binding signal,[1],"10 upbm affinity estimate (log intensity, higher = more binding, comparable within an allelic series)"
same,binding signal,[3],"9.76 upbm affinity estimate (log intensity, higher = more binding, comparable within an allelic series)"
CAACAGAG,binding signal,[1],"7.94 upbm affinity estimate (log intensity, higher = more binding, comparable within an allelic series)"
same,binding signal,[3],"7.66 upbm affinity estimate (log intensity, higher = more binding, comparable within an allelic series)"
CGCTGGCC,binding signal,[1],"7.45 upbm affinity estimate (log intensity, higher = more binding, comparable within an allelic series)"
same,binding signal,[18],"8.99 upbm affinity estimate (log intensity, higher = more binding, comparable within an allelic series)"
same,binding signal,[19],"9.12 upbm affinity estimate (log intensity, higher = more binding, comparable within an allelic series)"
same,binding signal,[3],"7.53 upbm affinity estimate (log intensity, higher = more binding, comparable within an allelic series)"
same,binding signal,[20],"7.62 upbm affinity estimate (log intensity, higher = more binding, comparable within an allelic series)"
same,binding signal,[21],"9.12 upbm affinity estimate (log intensity, higher = more binding, comparable within an allelic series)"
same,binding signal,[22],"9.1 upbm affinity estimate (log intensity, higher = more binding, comparable within an allelic series)"
same,binding signal,[23],"7.39 upbm affinity estimate (log intensity, higher = more binding, comparable within an allelic series)"
same,binding signal,[24],"9.14 upbm affinity estimate (log intensity, higher = more binding, comparable within an allelic series)"
same,binding signal,[25],"7.58 upbm affinity estimate (log intensity, higher = more binding, comparable within an allelic series)"
same,binding signal,[26],"7.61 upbm affinity estimate (log intensity, higher = more binding, comparable within an allelic series)"
same,binding signal,[27],"9.18 upbm affinity estimate (log intensity, higher = more binding, comparable within an allelic series)"
same,binding signal,[28],"7.65 upbm affinity estimate (log intensity, higher = more binding, comparable within an allelic series)"
ACGTGGCG,binding signal,[1],"7.5 upbm affinity estimate (log intensity, higher = more binding, comparable within an allelic series)"
same,binding signal,[3],"7.6 upbm affinity estimate (log intensity, higher = more binding, comparable within an allelic series)"
